ELG1 DNA repair – ELG1-dependent DNA repair inhibition | HEK293T ELG1-luciferase reporter, luminescence, 16 h; DNA damage induced by 5-fluorouridine | Potency, µM (highest dose often 46.1 µM), without a hit: at the top dose activity change, negative = inhibition, hits mostly inhibitors | actives 2.3% (n = 330,000) | AID 504467; further: potency means the concentration at half of the fitted maximal effect; nearly all actives have a fitted effect of over 55% in size
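Step one: seed 2,000 cells per well. Step two: pin-transfer compound or DMSO alongside 5-fluorouridine. Step three: incubate 16 hr, 37 °C, 5% CO2. Step four: add ONE-Glo, wait 30 min, read luminescence.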
Gal4-VP16 FLuc – Gal4-VP16 reporter inhibition counter-screen; Drosophila S2 Gal4-VP16 UAS-luciferase, luminescence, 20 h; actives 3.5% (n = 310,000); Potency, µM (doses to about 53.6 µM), without a hit: top-dose activity, negative = inhibition, actives largely listed as inhibitors; AID 2546;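 further: Gal4-VP16 expression switched on by copper sulfate through the metallothionein promoter; potency means the concentration at half of the fitted maximal effect; nearly all actives have a fitted effect of over 50% in size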
RORgamma inh – inhibitors of mouse ROR gamma transcriptional activity. Potency, µM (highest dose often 53.6 µM), for the others: top-dose activity change, negative = inhibition, most hits filed as inhibitors. P51450. actives 5.4% (n = 310,000). Drosophila S2 Gal4-RORgamma UAS-luciferase reporter, 20 h; further: potency means the concentration at half of the fitted maximal effect; nearly all actives have a fitted effect of over 60% in size
Target sequence (P51450 whole entry, looked up, the tested form may be a part): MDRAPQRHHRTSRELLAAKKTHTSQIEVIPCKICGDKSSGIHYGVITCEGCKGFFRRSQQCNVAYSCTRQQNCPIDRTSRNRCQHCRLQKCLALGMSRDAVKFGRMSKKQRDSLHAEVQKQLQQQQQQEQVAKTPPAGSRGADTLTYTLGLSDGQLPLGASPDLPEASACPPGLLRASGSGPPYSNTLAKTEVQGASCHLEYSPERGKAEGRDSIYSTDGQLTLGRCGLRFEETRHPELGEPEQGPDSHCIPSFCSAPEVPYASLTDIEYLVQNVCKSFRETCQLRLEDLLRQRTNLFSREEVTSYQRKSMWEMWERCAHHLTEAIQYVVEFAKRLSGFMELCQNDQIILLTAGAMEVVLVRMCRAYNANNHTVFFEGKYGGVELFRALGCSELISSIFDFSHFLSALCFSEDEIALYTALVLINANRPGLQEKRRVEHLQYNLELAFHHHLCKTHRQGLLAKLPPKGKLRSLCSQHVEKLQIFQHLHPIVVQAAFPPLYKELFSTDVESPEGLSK
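Stably transfected Drosophila Schneider cells are the test system, with ROR gamma fused to Gal4 and luciferase under UAS control; luminescence is read after 20 hr of 700 uM copper sulfate induction at ambient temperature.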
TDP1 cell CPT – growth inhibition of DT40 Tdp1-/-;hTDP1 cells with camptothecin (screen for TDP1 inhibitors); chicken DT40 Tdp1-/-;hTDP1 cells + 20 nM CPT, ATP luminescence, 48 h; Potency, µM (titrated, usually from 46.2 µM), for the others: top-dose activity change, negative = growth inhibition, actives largely listed as inhibitors; actives 12% (n = 420,000); AID 686979; further: potency means the concentration at half of the fitted maximal effect; nearly all actives have a fitted effect of over 55% in size
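Chicken DT40 Tdp1-/- cells complemented with human TDP1, 400 cells/well, exposed to compounds plus 20 nM camptothecin for at least 48 h at 37 C; viability read as ATP content by CellTiter-Glo luminescence.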
DT40 TDP1 no CPT – qHTS for Inhibitors of human tyrosyl-DNA phosphodiesterase 1 (TDP1): qHTS in cells in absence of CPT | DT40 Tdp1-/- hTDP1 cells, no CPT, ATP luminescence, 48 h | actives 15% (n = 420,000) | Potency, µM (series often up to 46.2 µM), inactives show at the highest dose activity change, negative = growth inhibition, usual class: inhibitors; further: potency means the concentration at half of the fitted maximal effect; nearly all actives have a fitted effect of over 55% in size
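Cells were dispensed at 400 per well, compounds added by pin tool, plates incubated ≥48 hr at 37 °C, then CellTiter-Glo added for 30 min at room temperature before luminescence reading. Line: DT40 Tdp1-/- complemented with hTDP1; camptothecin omitted.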
IL-1B inflam inh – blocks inflammasome-driven IL-1 beta release. THP-1 LPS/ATP IL-1B secretion, AlphaLISA, 16 h; active compounds read low. activity change, % at 57.5 µM. actives 4.7% (n = 360,000); in the data active means activity change below about -50%; inconclusive means mostly about -30% to -49%
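Secreted IL-1B measured by AlphaLISA bead assay after 16 h compound exposure of THP-1 cells; compounds (final up to 57.5 uM) added 1 h before LPS (250 ng/mL) and ATP (1.25 mM) stimulation; lower signal means less secretion.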
* hit, by the source's call; u = inconclusive; x = no result given; [ ] = another dose, or the depositor's remark. Sampled rows, rich in hits. Any-hit rate of the full collection: about 21%. Unless noted, the call rests on the fitted dose curve; in most records, active means well fitted curve in the direction sought with a large enough effect; inconclusive means small, poorly fitted or top-dose-only effect, or another doubt; inactive means no such curve, though single readings can be large; an effect the other way counts as inactive or inconclusive. On the % scale 0 is the no-effect control and ±100 the full control effect.

SMILES | ELG1 DNA repair | Gal4-VP16 FLuc | RORgamma inh | TDP1 cell CPT | DT40 TDP1 no CPT | IL-1B inflam inh
O=[N+]([O-])c1cc(F)c2cccnc2c1O | 21µM* | 3.2µM* | 1.3µM* | 9.2µM* | 7.3µM* | 30
COc1ccc(/C=N/NC(=O)c2ccco2)cc1COc1ccc(F)cc1 | 2% | -5% | u | -21% | -29% | 0
COc1ccc(-c2c(C)nc(N)nc2-c2ccc(OC)cc2O)cc1 | 10% | -5% | -17% | 1% | -25% | 11
Cc1ccc(C)c(N2CCN(C(=O)C(Cc3ccccc3)n3cccc3)CC2)c1 (stereo not given) | -16% | -17% | 8% | 23µM* | 23µM* | 8
Cc1cccc(C(=O)NC(=S)Nc2ccc(S(=O)(=O)N3CCCCC3)cc2)c1 | u | 10µM* | 14µM* | 18µM* | 15µM* | -1
Cc1cccc(OCC(=O)NC(=S)NNC(=O)c2ccncc2)c1 | -6% | u | u | u | u | -20
Cc1c(C(=O)NC(=S)Nc2ccccc2N2CCCC2)cccc1[N+](=O)[O-] | 13% | -100% | u | u | u | 1
CCCCCc1nc2c(=O)n(C)c3ccccc3c2o1 | u | 7% | 20% | -24% | u | -11
COc1ccc(C(CNC(=O)COc2cc(C)ccc2Cl)N2CCCCC2)cc1 (stereo not given) | u | x | x | u | u | 41
C=CCc1ccc(OCCCCN2CCC(C)CC2)c(OC)c1 | 8% | u | 0% | u | 16µM* | -7
c1coc(CNc2ncnc3nc[nH]c23)c1 | 0% | 5% | 15% | -26% | -28% | 11
COC(=O)[C@@]12C[C@@H](CC(=O)NCC34CC5CC(CC(C5)C3)C4)C(=O)N(Cc3ccc4c(c3)OCO4)C1=CCC(C)(C)C2 | x | x | x | u | u | -4
CCc1ccc(/C=C/C(=O)c2c(C)cc(C)[nH]c2=O)cc1 | 21µM* | u | u | 16µM* | 16µM* | -120*
Cc1ccc(S(=O)(=O)N(CCC#N)C2CCCCC2)c2nsnc12 | 3% | 2% | 46% | 16µM* | 18µM* | 0
CCN(CC)CCCN(Cc1cc2cc(OC)ccc2[nH]c1=O)C(=O)Nc1ccc(F)cc1 | -1% | 1% | -21% | 16µM* | 21µM* | -51*
COc1cc2c(NC3CCN(C)CC3)nc(N3CCCCC3)nc2cc1OCCOCCN1CCCC1 | x | x | x | 13µM* | u | x
Cc1cc2nc(-c3ccccc3)c(Cc3ccsc3)n2c(C)c1Br | x | x | x | 15µM* | 15µM* | 17
COc1cc2ncnc(Nc3ccc(Cl)cc3F)c2cc1OC | x | -12% | -7% | x | x | x
CC(C)c1ccccc1NC(=O)COC(=O)Cc1c[nH]c2ccccc12 | 10% | -2% | -8% | 0.082µM* | -10% | 0
Cc1sc2ncnc(NCC(O)c3ccc([N+](=O)[O-])cc3)c2c1C (stereo not given) | u | 5µM* | u | 7.3µM* | 2.9µM* | -55*
N#CCCn1c(=O)c(-c2cccs2)nc2cnc(Oc3cccc(Cl)c3)nc21 | x | -3% | -1% | -15% | u | x
Cc1cc(NC(=O)c2ccccc2)ccc1NC(=O)Cc1ccccc1 | -21% | 14% | 12% | 2% | -3% | -8
CCN(CC)S(=O)(=O)c1ccc(N2CCOCC2)c(NC(=O)c2cc(=O)[nH]c3ccccc23)c1 | u | 1% | -14% | -11% | -4% | 6
Cc1noc(C)c1-c1ccc(C(=O)Nc2ccccc2)c2occc12 | x | x | x | 26µM* | u | -5
CN(C)c1ccc(-c2cc(C3C4C=CCCC4(C)C(=O)N3Cc3ccccc3)ccc2F)cc1 (stereo not given) | x | -11% | 16% | x | x | x
SMILES | ELG1 DNA repair | Gal4-VP16 FLuc | RORgamma inh | TDP1 cell CPT | DT40 TDP1 no CPT | IL-1B inflam inh
COc1ccc(Cl)cc1NC(=O)CN1C(=O)C(=O)N(C2CCCC2)C1=O | x | x | x | 3% | -1% | 2
NCCCCCc1nnc(SCc2ccccc2Cl)o1 | -5% | 0.45µM* | 1µM* | -19% | -22% | 16
CCc1ccc(NC(=O)NCCc2c(C)nn(C)c2C)cc1 | x | x | x | -5% | u | x
Cn1c(/C(C#N)=C(\O)CN2CCN(Cc3ccccc3)CC2)nc2ccccc21 | -11% | 22µM* | 5.6µM* | -15% | -20% | -10
O=C(C[C@H]1C[C@H](C(=O)N2CCOCC2)[C@@]2(CCC3CCCC3)c3[nH]c4cc(-c5ccco5)ccc4c3CCN2C1=O)NCC12CC3CC(CC(C3)C1)C2 | 3% | x | x | 15µM* | u | u
Cc1ccc2c(c1)nnn2C1CCN(CC(=O)c2ccc(Cl)cc2)CC1 | -6% | 4% | 1% | -23% | -13% | 8
O=C(COC(=O)c1ccc(S(=O)(=O)N2CCCCCC2)cc1)NCc1ccc(Cl)cc1 | 21% | x | x | u | 6% | 5
Cc1ccc(NC(=O)CSc2nnc(C)n3c2cc2sccc23)c(C)c1 | x | x | x | -21% | -17% | x
CN1CCN(c2ccc(CNC(=O)c3ccc(-c4ccc(F)c(F)c4)c4ccoc34)cc2)CC1 | x | x | x | u | 18µM* | -18
CCc1nc2c(OCC3COc4ccccc4O3)cccn2c1N(C)C(=O)c1cccc(OC)c1 (stereo not given) | x | x | x | u | u | -11
CC(=O)c1ccc(Nc2cc(C)nc3nc(Cc4ccc(Cl)cc4)nn23)cc1 | x | x | x | u | -17% | x
COc1ccc(CNC(=O)c2c(C)nc3ccccn23)cc1 | 13µM* | u | u | -24% | u | 27
O=C(CC1C[C@H](C(=O)N2CCOCC2)[C@@]2(CCC3CCCC3)c3[nH]c4ccccc4c3CCN2C1=O)NCCN1CCOCC1 (stereo not given in full) | -2% | x | x | u | u | -15
COc1cccc(-n2c(-c3cccc(S(=O)(=O)N(C)C)c3)n[nH]c2=S)c1 | -3% | 10% | -33% | -2% | -5% | 22
CCC(C)n1c(=O)c2sccc2n2c(CCCC(=O)N3CCN(c4ccccc4)CC3)nnc12 (stereo not given) | x | x | x | -65% | u | x
O=C(NC(=S)NNC(=O)c1cccs1)c1ccco1 | 0% | u | 2.8µM* | u | u | 6
COc1ccc(C(=O)c2cn(Cc3ccccc3)c3ccccc3c2=O)cc1OC | x | x | x | 21µM* | u | x
OCCCNC(=S)Nc1ccc2nc(-c3ccccn3)c(-c3ccccn3)nc2c1 | 12% | 1% | 40% | 1% | -2% | 15
Cc1nc(Cl)cc(N/N=C/c2ccc(O)cc2O)n1 | u | u | u | u | 21µM* | -3
CCCCNC(=O)CC1N=C2c3ccccc3N=C(SCC(=O)Nc3ccccc3C)N2C1=O (stereo not given) | 5% | 0% | 22% | 0% | u | -4
CCOc1ccc(N(C(C)C(=O)NCCSc2ccc(Cl)cc2)S(C)(=O)=O)cc1 (stereo not given) | x | x | x | 16µM* | 26µM* | x
Cc1ccc(Cl)cc1-n1ncc2c(NCCCc3ccccc3)ncnc21 | x | x | x | 7.3µM* | u | x
COCCS(=O)(=O)N(Cc1ccc(Br)cc1)[C@@H](C)C(=O)OC | 26% | x | x | -17% | -27% | -10
CCN(CC)S(=O)(=O)c1ccc(N2CCCC2)c(NS(=O)(=O)c2ccc(F)cc2)c1 | 3% | -1% | 25% | u | 15µM* | -1
CCn1c(=O)c2sccc2n2c(CCCC(=O)N3CCN(c4cccc(Cl)c4)CC3)nnc12 | x | x | x | 18µM* | 16µM* | x

Screening results deposited in PubChem by National Center for Advancing Translational Sciences (NCATS).
